We go through 37 compounds from PubChem BioAssay (NCATS).

Values without a mark were called inactive. For some of these results: Measured potencies and affinities stand elsewhere. Calls of active or inactive are those of the source. How the calls were made is not given here.

A word on the AC50: it is the midpoint of the concentration-response curve, whichever way the signal moves.

For test [1] the following is noted: Ebola virus entry assay, green fluorescence channel.
The conditions of test [2]: Ebola virus entry assay, blue channel fluorescence.
The conditions of test [3]: Ebola virus entry assay, ratio channel.
The conditions of test [4]: Ebola virus entry assay, reporter ratio channel; Channel type: primary.
Wherever efficacy is given: 0% is about no effect.

On to `Nc1c2c(nc3c1CCC3)CCCC2`, for which, in test [1], the efficacy was 42.2%. Also, the AC50 in test [2] is 28.2 µM (active); in test [4], 31.6 µM (active). The outcome in test [3] was inactive.

Turning to `COc1cc(C[C@@H](C)N)c(OC)cc1Br`, the efficacy in test [1] was 42.4%. Further, the AC50 in test [2], in test [3] and in test [4] was 31.6 µM (active) each time.

Take `CN1CCN(CCC(=O)N2c3ccccc3Sc3ccc(C(F)(F)F)cc32)CC1`: the efficacy in test [1] was 68.9%. Besides, the AC50 in test [2] is 4.47 µM (active); in test [3], 2.82 µM (active); in test [4], 2.82 µM (active).

Take `O=C1NCCN1CCN1CCC(c2cn(-c3ccc(F)cc3)c3ccc(Cl)cc23)CC1`: the efficacy in test [1] is -279%. In addition, the results for the concentration at half-maximal activity (AC50) in test [2], in test [3] and in test [4] were 0.891 µM (active), 1 µM (active) and 1 µM (active), respectively.

Consider `O=C(CCCN1CCC(n2c(=O)[nH]c3ccccc32)CC1)c1ccc(F)cc1`, for which the efficacy in test [1] was 109%. In addition, the AC50 in test [2], in test [3] and in test [4] was 25.1 µM (active) in each case.

As for `CN1CCN(CCCN2c3ccccc3Sc3ccc(S(=O)(=O)N(C)C)cc32)CC1`, the efficacy in test [1] is 146%. Also, the AC50 in test [2] is 2.51 µM (active); in test [3], 2.24 µM (active); in test [4], 2.24 µM (active).

Turning to `COc1ccc(/C=C/C(=O)c2ccc(OC)cc2OC)cc1`, the efficacy in test [1] was 38.6%. Besides, the AC50 in test [2] and in test [4] was 39.8 µM (active) throughout. The result in test [3] was inactive.

As for `Cc1nnc2n1-c1sc(CCC(=O)N3CCOCC3)cc1C(c1ccccc1Cl)=NC2`, the efficacy in test [1] was 52.3%. Moreover, the compound was classed as inactive in test [2], in test [3] and in test [4].

For the compound `CCOc1ccc(Cc2nccc3cc(OCC)c(OCC)cc23)cc1OCC`, the efficacy in test [1] was 94.1%. In addition, the AC50 in test [2] and in test [4] was 39.8 µM (active) each time. In test [3], the outcome was inactive.

On to `O[C@@H](COc1cccc2ncccc12)CN1CCN(C2c3ccccc3[C@@H]3[C@H](c4ccccc42)C3(F)F)CC1` (stereo partly drawn), for which, in test [1], the efficacy was 34.8%. Further, the AC50 in test [2], in test [3] and in test [4] was 10 µM (active) each time.

Take `O=C1CN2CCOC2(c2ccccc2Cl)c2cc(Cl)ccc2N1` (stereo not drawn): the efficacy in test [1] is 46.2%. The compound was classed as inactive in test [2], in test [3] and in test [4].

Take `CCCCC1C(=O)N(c2ccccc2)N(c2ccc(O)cc2)C1=O` (stereo not drawn): the efficacy in test [1] was 73.1%. Further, the figures for the AC50 in test [2] and in test [4] were 28.2 µM (active) and 39.8 µM (active), respectively. Besides, in test [3], the outcome was inactive.

Take `O=C(CCC1CCN(Cc2ccccc2)CC1)c1ccc2c(c1)NCCCC2`: in test [1], the efficacy is 114%. Also, the AC50 in test [2], in test [3] and in test [4] was 7.08 µM (active) in each case.

Take `Cc1c(C)n(Cc2ccccc2)c2ccc(C(=O)OCCN(C)C)cc12`: in test [1], the efficacy is 60.6%. The AC50 in test [2], in test [3] and in test [4] was 3.16 µM (active) throughout.

Take `CCN(CC)CCOc1ccc(C(O)(Cc2ccc(Cl)cc2)c2ccc(C)cc2)cc1` (stereo not drawn): the efficacy in test [1] is -145%. For the same compound, the AC50 in test [2] is 2.51 µM (active); in test [3], 1.78 µM (active); in test [4], 1.78 µM (active).

On to `COc1ccc(CCN(C)CCCC(C#N)(c2cc(OC)c(OC)c(OC)c2)C(C)C)cc1OC` (stereo not drawn), for which, in test [1], the efficacy was 75%. For the same compound, the AC50 was 15.8 µM (active) in test [2], 14.1 µM (active) in test [3] and 14.1 µM (active) in test [4].

On to `C[C@@H](CN(C)C)CN1c2ccccc2Sc2ccccc21`, for which, in test [1], the efficacy was 66.9%. Besides, the AC50 in test [2] is 8.91 µM (active); in test [3] it was 10 µM (active); in test [4], 10 µM (active).

As to `COC1=C(OC)C(=O)C(CCCCCCCCCCO)=C(C)C1=O`, in test [1], the efficacy is 52%. For the same compound, the compound was classed as inactive in test [2], in test [3] and in test [4].

`Cc1nc2sccn2c(=O)c1CCN1CCC(=C(c2ccc(F)cc2)c2ccc(F)cc2)CC1`: the efficacy in test [1] is 82.1%. Moreover, the AC50 in test [2] is 17.8 µM (active); in test [3], 15.8 µM (active); in test [4], 15.8 µM (active).

Regarding `CCCCNc1ccc(C(=O)OCCN(C)C)cc1`, in test [1], the efficacy was 66.1%. For the same compound, the AC50 was 20 µM (active) in test [2], 28.2 µM (active) in test [3] and 28.2 µM (active) in test [4].

Turning to `CCN(CC)CCOC(=O)C(c1ccccc1)C1CCCCC1` (stereo not drawn), in test [1], the efficacy was -237%. In addition, the AC50 in test [2] is 2.82 µM (active); in test [3], 1.58 µM (active); in test [4], 1.58 µM (active).

On to `C1CCC(C(CC2CCCCN2)C2CCCCC2)CC1` (stereo not drawn), for which the efficacy in test [1] is -230%. Moreover, the AC50 is 1.78 µM (active) in test [2], 0.891 µM (active) in test [3] and 0.891 µM (active) in test [4].

Take `CC(C)COCC(CN(Cc1ccccc1)c1ccccc1)N1CCCC1` (stereo not drawn): the efficacy in test [1] is -190%. Also, the results for the AC50 in test [2], in test [3] and in test [4] were 2.82 µM (active), 2 µM (active) and 2 µM (active), respectively.

Turning to `CC(Cc1ccccc1)NCCCCl` (stereo not drawn), in test [1], the efficacy was 66.3%. The values for the half-maximal activity concentration (AC50) in test [2], in test [3] and in test [4] were 22.4 µM (active), 35.5 µM (active) and 35.5 µM (active), respectively.

With `CCC(=O)c1ccc2c(c1)N(CCCN(C)C)c1ccccc1S2`, in test [1], the efficacy is 153%. Besides, the AC50 in test [2] is 20 µM (active); in test [3], 17.8 µM (active); in test [4], 17.8 µM (active).

`COc1cc(CC(C)N)c(OC)cc1Br` (stereo not drawn): in test [1], the efficacy was 80.6%. Moreover, the AC50 is 31.6 µM (active) in test [2] and 39.8 µM (active) in test [4]. For the same compound, the result in test [3] was inactive.

`O=c1[nH]c2ccccc2n1CCCN1CCN(C(c2ccccc2)c2ccccc2)CC1`: the efficacy in test [1] is -120%. Further, the AC50 is 12.6 µM (active) in test [2], 3.98 µM (active) in test [3] and 3.98 µM (active) in test [4].

As for `Cc1ccc(N(CC2=NCCN2)c2cccc(O)c2)cc1`, the efficacy in test [1] is 66%. Further, the AC50 in test [2] was 35.5 µM (active); in test [3], 31.6 µM (active); in test [4], 31.6 µM (active).

For `c1ccc2nc(N3CCNCC3)ccc2c1`, the efficacy in test [1] was 106%. Besides, the AC50 in test [2] was 39.8 µM (active); in test [3], 35.5 µM (active); in test [4], 35.5 µM (active).

On to `Clc1ccc(C(Cn2ccnc2)OCc2c(Cl)cccc2Cl)c(Cl)c1` (stereo not drawn), for which, in test [1], the efficacy is -112%. In addition, the AC50 was 14.1 µM (active) in test [2], 8.91 µM (active) in test [3] and 8.91 µM (active) in test [4].

In the case of `Cc1oc(-c2ccccc2)nc1CCC(=O)c1ccc(CC2SC(=O)NC2=O)cc1` (stereo not drawn), the efficacy in test [1] was 43.2%. The compound was classed as inactive in test [2], in test [3] and in test [4].

With `CN(C)CCCSc1ccccc1NC(=O)/C=C/c1ccccc1`, the efficacy in test [1] is 79.5%. The AC50 in test [2] was 15.8 µM (active); in test [3], 12.6 µM (active); in test [4], 12.6 µM (active).

With `C=CCOC(Cn1ccnc1)c1ccc(Cl)cc1Cl` (stereo not drawn), the efficacy in test [1] was 85%. The AC50 in test [2] and in test [4] was 39.8 µM (active) throughout. Further, in test [3], the result was inactive.

In the case of `CCC(CN)=C(c1ccccc1)c1ccccc1`, the efficacy in test [1] is 124%. For the same compound, the half-maximal activity concentration (AC50) in test [2], in test [3] and in test [4] was 17.8 µM (active) each time.

As to `OC(C#CCN1CCCC1)(c1ccccc1)c1ccccc1`, the efficacy in test [1] was 80.1%. In addition, the concentration at half-maximal activity (AC50) is 39.8 µM (active) in test [2] and 35.5 µM (active) in test [4]. The result in test [3] was inactive.

Regarding `CN1CCCCC1CCN1c2ccccc2Sc2ccc(S(C)=O)cc21` (stereo not drawn), the efficacy in test [1] is 68.6%. Moreover, the AC50 in test [2] is 7.08 µM (active); in test [3], 7.94 µM (active); in test [4] it was 7.94 µM (active).

With `CC[C@H]1C[C@@H]2C[C@H]3c4[nH]c5ccc(OC)cc5c4CCN(C2)[C@@H]13`, the efficacy in test [1] is 66.1%. Moreover, the AC50 in test [2] is 31.6 µM (active); in test [3] it was 39.8 µM (active); in test [4], 39.8 µM (active).
